Laboratory results taken from ChEMBL document CHEMBL1157539, “Thousands of chemical starting points for antimalarial lead identification” (Nature, 2010).

What was measured:
Assay type in all cases: functional
Plasmodium falciparum [1] = test: GSK_TCMDC: Inhibition of Plasmodium falciparum 3D7 in whole red blood cells, using parasite LDH activity as an index of growth. Test compounds present at 2uM
Plasmodium falciparum [2] = test: GSK_TCMDC: Inhibition of Plasmodium falciparum Dd2 in whole red blood cells, using parasite LDH activity as an index of growth. Test compounds present at 2uM
HepG2 = test: GSK_TCMDC: Percent inhibition of human HepG2 cell line. Test compounds present at 10uM.

SMILES | Inhibition (Plasmodium falciparum [1]) | Inhibition (Plasmodium falciparum [2]) | Inhibition (HepG2)
O=C(NCC1CCN(Cc2ccc3c(c2)OCCO3)C1)c1cc(-c2ccccc2F)cs1.O=C(O)C(F)(F)F (stereo not drawn) | 95% | 0% | 18%
[O-][s+]1c(Cl)c(-c2ccc(Cl)cc2)c2ccc(Cl)cc21 (stereo not drawn) | 91% | 99% | 33%
CCNc1cc(C(=O)N[C@@H](Cc2ccccc2)[C@H](O)CNCc2ccc3c(c2)OCCO3)cc(N2CCCCS2(=O)=O)c1.O=CO | 95% | 45% | 0%
CCCN1CCc2c(sc3nc(SCC(=O)Nc4ccc(C)cc4)n(-c4ccc(C)cc4)c(=O)c23)C1 | 92% | 71% | 0%
NC(=O)c1ccc(NCC(=O)Nc2cccc(-c3cccc(-c4nc5ccccc5[nH]4)c3)c2)cc1 | 99% | 30% | 9%
Cn1nccc1C(=O)NCCNCc1ccc(-c2ccc(-c3nc4cc(C(F)(F)F)ccc4[nH]3)cc2)cc1.O=C(O)C(F)(F)F | 100% | 99% | 35%
CCCC1(NC[C@@H](O)[C@H](Cc2ccccc2)NC(=O)c2cc(NCC)cc(N3CCCCS3(=O)=O)c2)CCC1.Cl | 100% | 86% | 0%
COc1ccc2nccc([C@@H](O)CN3CCC(NCC4COc5ccccc5O4)CC3)c2c1.O=C(O)C(=O)O (stereo partly drawn) | 98% | 94% | 17%
CN1CCC(N(Cc2ccc(-c3ccc(C(F)(F)F)cc3)cc2)C(=O)Cn2cc(Cc3cnn(C)c3)c(=O)nc2SCc2cccc(F)c2F)CC1.O=C(O)C(O)C(O)C(=O)O | 88% | 91% | 68%
COc1c(C2CCN(CCCCNC(=O)c3cc(-c4ccc(Cl)cc4)sc3C)CC2)ccc2c1CCCC2 | 100% | 65% | 61%
COc1cc(Cc2cnc(N)nc2N)cc(OC(C)C)c1OC | 91% | 15% | 10%
COC(=O)c1c(C#N)c(OC)cc(O)c1CSC[C@@H](CN1CCCCC1)Nc1nc(-c2ccc([N+](=O)[O-])cc2)cs1 | 100% | 77% | 8%
O=C(Nc1ccc(F)cc1)c1ccc(C(=O)NC2CCN(CC3CCCCC3)CC2)cc1.O=C(O)C(F)(F)F | 99% | 0% | 34%
CC(C)(CNC(=O)/C=C/c1ccc(C(F)(F)F)cc1)CNc1cc(=O)c2ccccc2[nH]1 | 95% | 27% | 0%
Cl.N#Cc1ccc(C2CCN(CC[C@H](N)Cc3ccc(Cl)s3)CC2)cc1 | 92% | 30% | 31%
Clc1ccc(CNc2nc(NCCc3c[nH]cn3)nc(Nc3ccc4c(c3)OCO4)n2)cc1 | 84% | 6% | 8%
O=C(NCCNc1ccnc(Nc2ccc(F)cc2)n1)Nc1ccccc1F | 93% | 4% | 22%
COc1cccc(C(NC(=O)c2ccccc2)c2ccc3cccnc3c2O)c1 (stereo not drawn) | 89% | 41% | 52%
COc1ccc(CNCc2ccccc2)cc1-c1ccc(S(=O)(=O)NCCN2CCCC2)c(F)c1.O=C(O)C(F)(F)F | 87% | 42% | 29%
Br.N=C1N=C(N)NC2(CCCCC2)N1OCCOc1ccc(Cc2ccccc2)cc1 | 86% | 22% | 34%
O=C(Nc1cccc(-c2cccc(-c3nc4cc(C(F)(F)F)ccc4[nH]3)c2)c1)c1csnn1 | 99% | 37% | 45%

SMILES | Inhibition (Plasmodium falciparum [1]) | Inhibition (Plasmodium falciparum [2]) | Inhibition (HepG2)
COc1ccc(C(C(=O)NC2CCN(C[C@H](O)c3ccnc4ccc(OC)cc34)CC2)N2CCN(c3ccc(F)cc3)CC2)cc1 (stereo partly drawn) | 97% | 86% | 16%
Br.C[C@@H](COc1ccc(-c2ccccc2)cc1)CON1C(N)=NC(N)=NC1(C)C | 96% | 96% | 62%
COc1cc2nc(N3CCC(CNC(=O)c4ccc(-c5ccc(C#N)cc5C)cc4)CC3)nc(N)c2cc1OC | 100% | 99% | 28%
O=C(Nc1cccc(F)c1)c1ccc(C(=O)NC2CCN(CC3CCCCC3)C2)cc1.O=C(O)C(F)(F)F (stereo not drawn) | 96% | 15% | 16%
COc1cc(-c2ccc3c(-c4ccc(C(=O)N5CCN(C)CC5)cc4)n[nH]c3n2)cc(OC)c1OC | 91% | 54% | 27%
CCc1cn2c3c(cc(C(=O)N[C@@H](Cc4cccc(F)c4)[C@H](O)CNC4CCCCC4)cc13)N(C)S(=O)(=O)CC2.O=CO | 99% | 99% | 5%
Cc1ccc(CON2C(=N)N=C(N)NC2(C)C)cc1C.Cl | 92% | 88% | 64%
Cl.O=S(=O)(Nc1ccc2nccc(N3CCNCC3)c2c1)c1ccc2c(Cl)cccc2c1 | 100% | 2% | 11%
Cc1cccc(OC(C)C(=O)Nc2cc(C(F)(F)F)ccc2N2CCOCC2)c1 (stereo not drawn) | 100% | 98% | 2%
COc1cc(C(=O)N2COCC(CCCN3CCC(N4CCCC4)CC3)(c3ccc(Cl)c(Cl)c3)C2)cc(OC)c1OC (stereo not drawn) | 95% | 70% | 5%
CC(C)OC(=O)c1ccc(NC(=O)N[C@@H](Cc2ccc(O)cc2)C(=O)NC2CC3CCC(C2)N3Cc2ccccc2)cc1.O=C(O)C(F)(F)F (stereo partly drawn) | 92% | 19% | 0%
OCCCCCCNc1ccnc2[nH]c3ccc(I)cc3c12 | 100% | 61% | 27%
Cl.O=C(Nc1ccc(NC2=NCCN2)cc1)Nc1ccc(NC2=NCCN2)cc1 | 88% | 72% | 0%
COc1ccccc1-c1cc(C(=O)N2CCN(S(=O)(=O)c3ccc(C)cc3)CC2)[nH]n1 | 88% | 88% | 0%
CCN(CC)/C(=N/C(=N)NCc1ccc(Cl)cc1)NCCCCCCN/C(=N\C(=N)NCc1ccc(Cl)cc1)N(CC)CC | 100% | 100% | 18%
Cc1cc(OCC2CCCN(c3ncc(C(=O)NC4CC4)cc3Cl)C2)ccc1F (stereo not drawn) | 88% | 68% | 3%
CCOc1cc(C(=O)Nc2ccc(-c3nc4ccccc4[nH]3)cc2)cc(OCC)c1OCC | 100% | 94% | 42%
CC[C@H](C)CNC(=O)c1cncc(-c2ccc(CNCCCc3ccccc3)cc2)c1.O=C(O)C(F)(F)F | 100% | 99% | 19%
Cc1ccc(C(=O)Nc2ccc(F)cc2)cc1-c1nc(NC2CC(C)(C)NC(C)(C)C2)nc2c1ccc(=O)n2-c1c(F)cccc1F | 89% | 96% | 16%
Cc1cc(C(=O)Nc2ccc(-c3nc4ccccc4[nH]3)cc2)ccc1[N+](=O)[O-] | 100% | 47% | 55%
